The list is not random: actives were taken first. Their share in the collection is about 11%.
L3MBTL1 block – inhibitors of human L3MBTL1; Q9Y468; AlphaScreen L3MBTL1–H3K9me1 peptide binding; Potency, µM (top dose mostly 57.1 µM), for inactives: at the top dose activity, negative = inhibition, hits mostly inhibitors; 0.66% of 230,000 active; also: % is scaled to controls: 0 for no effect and ±100 for the full control effect; nearly all actives have a fitted effect of over 60% in size
Target sequence (Q9Y468 whole entry, looked up): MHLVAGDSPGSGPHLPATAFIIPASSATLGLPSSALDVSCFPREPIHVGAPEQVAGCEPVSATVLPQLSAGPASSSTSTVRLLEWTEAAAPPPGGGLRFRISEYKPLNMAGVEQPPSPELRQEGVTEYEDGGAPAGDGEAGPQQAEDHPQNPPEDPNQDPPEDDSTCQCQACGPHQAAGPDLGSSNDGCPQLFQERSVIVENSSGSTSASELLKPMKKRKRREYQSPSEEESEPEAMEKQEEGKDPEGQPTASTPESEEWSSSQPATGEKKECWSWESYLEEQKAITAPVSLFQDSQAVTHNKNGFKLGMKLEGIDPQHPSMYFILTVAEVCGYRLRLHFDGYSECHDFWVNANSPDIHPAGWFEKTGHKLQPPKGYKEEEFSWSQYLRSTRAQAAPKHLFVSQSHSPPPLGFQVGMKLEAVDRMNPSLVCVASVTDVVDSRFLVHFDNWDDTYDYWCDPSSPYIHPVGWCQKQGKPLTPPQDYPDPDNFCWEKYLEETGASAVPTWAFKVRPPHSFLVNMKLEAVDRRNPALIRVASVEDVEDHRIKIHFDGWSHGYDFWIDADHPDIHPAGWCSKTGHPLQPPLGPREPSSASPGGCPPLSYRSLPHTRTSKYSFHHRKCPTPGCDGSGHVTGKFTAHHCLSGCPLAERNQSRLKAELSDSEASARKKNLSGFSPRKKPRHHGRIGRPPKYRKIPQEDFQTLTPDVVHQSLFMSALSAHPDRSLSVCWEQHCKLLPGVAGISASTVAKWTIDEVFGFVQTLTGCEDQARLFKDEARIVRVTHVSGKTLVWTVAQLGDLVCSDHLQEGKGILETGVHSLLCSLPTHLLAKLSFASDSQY
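L3MBTL1 50 nM + b-AHA-H3(1-15)K9me1 75 nM, 30 min RT; compound added, 30 min RT; streptavidin donor/Ni-chelate acceptor beads 10 ug/mL each final, 30 min RT dark; AlphaScreen read.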
BAZ2B block – BAZ2B (human) inhibition | Q9UIF8 | AlphaScreen BAZ2B-H3K14Ac peptide displacement | Potency, µM (highest dose often 114 µM), for inactives: at the highest dose activity change, negative = inhibition, usual class: inhibitors | 4.4% of 360,000 active | AID 504333; also: % is scaled to controls: 0 for no effect and ±100 for the full control effect; nearly all actives have a fitted effect of over 60% in size
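BAZ2B (50 nM) with biotin-H3(5-23)K14Ac peptide (50 nM) in PBS pH 7.4, 0.01% Tween-20, preformed 30 min, then compound 30 min at room temperature; top concentration 110uM. AlphaScreen streptavidin donor/nickel chelate acceptor beads (10 ug/mL final), 20 min dark, signal read.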
JMJD2A Tudor inh – inhibitors of human JMJD2A Tudor domain; AID 504339; Potency, µM (top dose mostly 114 µM), for the others: at the top dose activity change, negative = inhibition, usual class: inhibitors; 4.4% of 390,000 active; AlphaScreen JMJD2A-Tudor / H3K4me3 peptide binding; O75164; also: % is scaled to controls: 0 for no effect and ±100 for the full control effect; nearly all actives have a fitted effect of over 50% in size
HP1b chromo inh – HP1-beta chromodomain-methylated histone interaction inhibition; 0.56% of 390,000 active; P83916; Potency, µM (top dose mostly 114 µM), inactives show at the highest dose activity change, negative = inhibition, most hits filed as inhibitors; AlphaScreen HP1-beta / biotin-H3K9me3 peptide binding; also: nearly all actives have a fitted effect of over 70% in size
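AlphaScreen: HP1-beta (50 nM) preformed 30 min with biotin-H3(1-18)K9me3 peptide (50 nM) in PBS pH 7.4, 0.01% Tween-20. Compound added for 30 min at RT, then streptavidin donor/nickel chelate acceptor beads (10 ug/mL) for 30 min.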
G9a inh – G9a (human) methyltransferase inhibition; Potency, µM (highest dose often 102 µM), inactives show top-dose activity, negative = inhibition, most hits filed as inhibitors; 8.8% of 350,000 active; G9a H3K9 monomethylation, AlphaScreen, 2 h; Q96KQ7; also: % is scaled to controls: 0 for no effect and ±100 for the full control effect; nearly all actives have a fitted effect of over 75% in size
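AlphaScreen read-out: biotin-H3K9 peptide (500 nM) methylation by 20 nM enzyme with 20 uM SAM, 2 h at room temperature after 15 min compound preincubation; anti-monomethyl H3K9 antibody plus donor/acceptor beads, 10 min dark.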
* marks the source's active call; other numbers are inactive results; u = inconclusive; x = not tested or not shown; ! = a repeat was not active; [ ] = remark or other dose. Calls follow the shape of the dose curve; as a rule, active = well fitted inhibition curve with a large enough effect; inconclusive = small, poorly fitted or top-dose-only effect; inactive = no such curve, though single readings can be large or run the other way. Potency is read from the fitted curve at half-maximal effect.

SMILES	L3MBTL1 block	BAZ2B block	JMJD2A Tudor inh	HP1b chromo inh	G9a inh
CCc1nnc(SCc2nc(-c3ccccc3)oc2C)c2cc3sccc3n12	x	-23.9%	-22.0%	14.3%	-9.8%[59 µM]
O=C(N/N=C/c1cc([N+](=O)[O-])ccc1O)C12CC3CC(CC(C3)C1)C2	8.2%	-22.7%	-25.6%	19.7%	-6.4%
CCOC(=O)C1CCN(C(=O)COC(=O)c2ccc3[nH]c4c(c3c2)CCCC4)CC1	-18.4%	u	u	-24.3%	5.5%[2.33 µM]
COc1cccc([C@H]2Nc3ccc(S(=O)(=O)Nc4cc(C)ccc4C)cc3[C@H]3C=CC[C@H]32)c1	x	-32.4%	-33.9%	6.8%	12.6µM*
O=C(OCc1ccc([N+](=O)[O-])cc1)c1ccc2ccccc2n1	x	-9.2%	-2.1%	0.3%	u
CCN(C(=O)CSc1nc2ccccc2c2nc(CCn3c(C)nc4ccccc43)nn12)c1cccc(C)c1	x	0.7%	-22.0%	22.7%	-0.7%[59 µM]
COc1ccc(O)c(-c2c(-c3ccc(Cl)cc3)n[nH]c2C)c1	-21.0%	u	u	-32.5%	25.1µM*
O=C(CCc1ccccc1)N(Cc1cccnc1)c1nc2c(F)cc(F)cc2s1	x	-2.2%	-16.9%	34.9%	4.1%[59 µM]
CSc1ncc(C(=O)Nc2cc(Cl)ccc2C)c(-c2ccccc2)n1	x	-21.1%	-8.6%	9.1%	-4.8%[59 µM]
CCN1C(=O)/C(=C/C=C2/SCCN2C)SC1=S	-7.6%	-19.2%[57.1 µM]	8.9%[11.4 µM]	-11.1%	8.91µM*
CCNC(=O)C(=O)N/N=C/c1cc([N+](=O)[O-])ccc1O	x	8.91µM*	14.1µM*	37.1%	9.4%
O=C(CC(c1ccc(F)cc1)c1ccco1)Nc1nccs1 (stereo unspecified)	-23.4%	u	-33.7%	-17.7%	28.2µM*
C#CC[N+]1(CC#Cc2ccc(C#CC[N+]3(CC#C)CCOCC3)cc2)CCOCC1	14.3%	8.7%	-15.1%	10.6%	8.91µM*
O=C(COC(=O)/C=C/c1ccco1)NCc1ccc(Cl)cc1	-5.2%	-5.1%	-5.2%	22.1%	7.94µM*
O=C(/C=C/c1ccco1)N(Cc1ccccc1)C1CCS(=O)(=O)C1 (stereo unspecified)	-5.5%	-27.6%	-14.7%	26.0%	35.5µM*
Cc1cc(C(=O)N/N=C/c2ccc(N(C)C)o2)cs1	x	-25.6%	-18.8%	3.3%	u
Cc1ccc2nc(NC(=O)CN(C)S(=O)(=O)c3ccc(Br)s3)sc2c1	x	-22.9%	-22.9%	19.0%	-5.3%[12.7 µM]
N#Cc1ccc(CN2CC[C@@]3(CCCN(S(=O)(=O)c4ccccc4)C3)C2)cc1	x	x	x	x	3.6%[12.7 µM]
CC1CCN(C(=O)Cn2cc(SCC(=O)NCc3ccc(F)cc3)c3ccccc32)CC1	x	-20.1%	-23.4%	4.1%	-7.3%[59 µM]
O=C(CN1CCOCCOCCN(CC(=O)Nc2ccccc2)CCOCC1)Nc1ccccc1	5.4%	-4.3%	-5.6%	43.4%	31.6µM*
COc1cc(-c2nc3nc[nH]n3c2Nc2ccc(C(C)C)cc2)ccc1O	x	-38.6%	u	u	8.91µM*
Cc1ncc(CN2CCCC(C(=O)Nc3ccc(-c4ccco4)cc3)C2)cn1 (stereo unspecified)	x	79.4µM*	-24.3%	13.8%[57 µM]	9.8%[0.501 µM]
COc1ccc(CN(CC(=O)NCc2ccc(F)cc2)C(=O)CCC(=O)Nc2ccccn2)cc1	x	3.5%	-15.2%	-4.3%	7.8%
CCOc1ccc(C2C(C(=O)c3ccc(C)o3)=C(O)C(=O)N2c2cc(C)on2)cc1OC (stereo unspecified)	x	-26.2%[57.1 µM]	-34.1%	10.5%	50.1µM*
CCCN(C(=O)Nc1cn(CC(C)C)c(=O)c2ccccc12)c1ccc(F)cc1	x	7.1%[57.1 µM]	-10.7%	13.4%	-29.5%[59 µM]
SMILES	L3MBTL1 block	BAZ2B block	JMJD2A Tudor inh	HP1b chromo inh	G9a inh
COc1cccc(OC)c1OCCNC(C)(C)C	3.9%	50.1µM*	8.91µM*	-11.4%	x
CN1C(=O)C(O)(CC(=O)c2cccs2)c2ccccc21 (stereo unspecified)	6.1%	-5.4%	-11.7%	53.7%	-6.9%
CCOc1cc(CNC(=O)c2ccc(Cn3c(=O)c4cccn4c4cccnc43)cc2)ccc1OC	x	-12.3%	-16.5%	1.9%	-2.3%[59 µM]
COC(=O)C(C)Sc1n[nH]c(=S)s1 (stereo unspecified)	x	u	39.8µM*	u	6.31µM*
CC(C)Cn1c(SCC(=O)N(C)c2c(N)n(Cc3ccccc3)c(=O)[nH]c2=O)nc2ccccc21	2.9%	8.2%	-21.9%	u	15.8µM*
Oc1ccc(/C=N/n2c(-c3ccccc3)n[nH]c2=S)cc1Br	-6.5%	-34.3%	8.91µM*	9.4%	0.891µM*
O=C(NC(=S)NNC(=O)c1cnccn1)c1ccc(Cl)cc1	x	3.16µM*	22.4µM*	14.5%	50.1µM*
O=C(NCc1ccccc1Cl)NCc1noc2ccccc12	x	-2.4%	12.5%	27.5%	9.5%[59 µM]
COC(=O)NCC(c1cccnc1)N1CCOCC1 (stereo unspecified)	-1.6%	-1.8%	2.1%	54.9%	u
CN(C)S(=O)(=O)c1ccc(-c2csc(N/N=C/c3ccco3)n2)cc1	-20.4%	-23.2%	-14.5%	16.7%	28.2µM*
C/C(=N\Nc1cccc2cccnc12)c1ccc[nH]1	-16.2%	u	u	-27.0%	-30.9%
O=C1C=CC(=O)c2c(O)c(N3CCN(CCO)CC3)c(Cl)c(O)c21	x	x	50.1µM*	u	x
CCN(CC)c1ccc(NC(=O)CN2CCN(c3nc(C)cc(C)n3)CC2)cc1	u	35.5µM*	-17.8%[11.4 µM]	u	u
COC(=O)c1cc(NC(=O)c2cccnc2)cc(C(=O)OC)c1	7.8%	-15.4%	-7.8%	40.1%	-1.0%
Oc1ccc(-c2csc(Nc3ccccn3)n2)c(O)c1	-15.3%	-12.1%	-26.2%	13.8%	44.7µM*
C[C@@H](C(=O)Nc1ccc2ccccc2c1)[C@H]1C[C@]1(C)[C@H](NC(=O)c1cnccn1)c1ccccc1	-6.8%	u	-16.3%	32.9%	-10.0%
CC(C)CNC(=O)C1CCN(CC2CCCCC2)CC1	-1.0%	-3.5%[57.1 µM]	79.4µM*	-28.5%	x
O=C(Nc1ccc(-n2nncc2-c2ccco2)cc1)c1cccc(F)c1	-10.1%	u	-35.3%	-22.3%	44.7µM*
O=C(COC(=O)c1ccc2c(c1)OCCO2)NC1CCCCC1	38.2%	37.3%	-15.8%	19.5%	-3.1%[12.7 µM]
Cc1cc(C)n(-c2ccc(C(=O)Nc3cccc([N+](=O)[O-])c3)cc2)n1	x	-3.4%	-7.5%[11.4 µM]	-10.2%	0.9%
CCC(C)(C)n1nnnc1C(c1ccc(O)c(OC)c1)N1CCN(c2nc3ccccc3s2)CC1 (stereo unspecified)	-13.2%	-35.6%	-32.4%	-27.9%	2.51µM*
COc1ccc(/C=N/NC(=O)c2cc(OC)c(OC)c(OC)c2)cc1CN1CCc2cc(OC)c(OC)cc2C1C (stereo unspecified)	x	-15.6%	-24.8%	10.2%	u
CCc1ccccc1N(C)S(=O)(=O)c1ccc2c(c1)C(C)(C)C(=O)N2C	x	3.1%	6.8%	17.5%	7.5%[59 µM]
CCOc1ccc(CN2CCN(c3ncnc4scc(-c5ccccc5)c34)CC2)cc1	x	-10.7%	u	-16.8%	6.8%
CC(C)(C)NCCOc1ccc(Br)cc1	x	u	3.55µM*	-32.8%	17.8µM*
COc1ccc(NC(=O)CSCC(=O)N(C)CCOc2ccc(Cl)cc2)cc1	3.2%	7.4%	-6.2%	27.0%	2.9%[0.501 µM]
Cc1ccc(C)c(Cn2nnc3c(=O)[nH]c(C(=O)NCC4CCCO4)nc32)c1 (stereo unspecified)	6.9%	-4.4%	u	18.3%	-10.0%[59 µM]
O=C(COC(=O)C12CC3CC(CC(O)(C3)C1)C2)NCc1ccco1	x	x	-24.7%	22.6%	x
CCC(CC)C(=O)Nc1nnc(S(=O)(=O)N2CCc3ccccc32)s1	-4.7%	u	-6.2%	20.4%	7.08µM*

Bioassay records (PubChem)
